From PubChem BioAssay
Results filed as inconclusive are left out. Active and inactive are the calls of the source. Unless noted, no rule for the calls is given here.

Tests used:
[1] = rapamycin-like changes in RPL19A-GFP expression – cell-based, S. cerevisiae, multiplex flow cytometry, primary screen (AID 1862; in the data active = percent of DMSO control GFP below about 86%;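 also: lower values mimic rapamycin by blocking the RPL19A rise seen in DMSO cells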); conditions: S. cerevisiae RPL19A-GFP strain, flow cytometry fluorescence, 3 h; at 10 µM; stronger effect = lower value
[2] = TOR pathway GLN3 branch reporter MEP2-GFP changes – S. cerevisiae, multiplex flow cytometry, primary screen (AID 1867;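 active = GFP response, as percent of the DMSO control, above the screen-wide mean plus 3 SD, about 139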;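 also: median GFP channel fluorescence of barcode-gated MEP2-GFP cells measured by flow cytometry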); conditions: S. cerevisiae MEP2-GFP strain, 3 h, at 10 µM, stronger effect = higher value
[3] = TOR pathway RTG branch CIT2 reporter changes – S. cerevisiae, GFP fusion, multiplex flow cytometry, primary screen (AID 1870;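 active = percent response above a set limit, the screen-wide mean plus 3 SD, cut at about 130% in these data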;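 also: barcoded CIT2-GFP strain pooled with four other GFP strains with rapamycin as positive control; median GFP fluorescence per well over plate mean of DMSO wells so 100% = DMSO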); conditions: S. cerevisiae CIT2-GFP expression, 3 h, at 10 µM, stronger effect = higher value
[4] = TOR pathway LAP4-GFP level changes – S. cerevisiae, multiplex flow cytometry, primary screen (AID 1873;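 active = GFP signal, as percent of the solvent control, above the screen mean plus 3 SD, about 149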); conditions: S. cerevisiae LAP4-GFP expression, 3 h, at 10 µM, stronger effect = higher value
[5] = yeast AGP1-GFP level changes, GLN3 branch – cell-based, multiplex flow cytometry, S. cerevisiae, primary screen (AID 1887;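 active = GFP signal above the screen-wide mean plus 3 SD, that is over about 124.5% of the solvent control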;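 also: AGP1-GFP fusion strain of S. cerevisiae within a five-strain barcoded multiplex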); conditions: 3 h, at 10 µM, stronger effect = higher value
[6] = reduced mouse 2C T cell binding to pMHC/ICAM-1 vesicles – MLPCN validation set, flow cytometry, LFA-1/ICAM-1 modulator project, pilot screen (AID 2523;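 active = response below a set limit, under 55% cells CD8-positive and vesicle-bound, and CD8 cells' 90th-percentile brightness under 279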;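 as to vesicle binding response: mean PE anti-B7-1 fluorescence of CD8+ cells relative to row control; 100% = QL9-loaded vesicles with DMSO vehicle in the same plate row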); conditions: 2C mouse CD8+ T cells, at 7 µM, stronger effect = lower value; double positive events: measured here: CD8+/vesicle+ event percentage
[7] = molecular target: Integrin beta-1 (Homo sapiens) + Integrin alpha-4 (Homo sapiens) (UniProt P13612+P05556); experiment: alpha4beta1 integrin LIBS antibody binding reduction – U937 cells, HUTS-21 mAb, flow cytometry, validation set, VLA-4 allosteric modulator project, pilot screen (AID 2674;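 active = inhibition above 50%, about 3 SD of the validation set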;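 also: antibody binding induced by the VLA-4 ligand LDV present at three times its Kd; 0% = LDV ligand with antibody and no compound and 100% = antibody without LDV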); conditions: HUTS-21 LIBS mAb binding, at 6.7 µM, stronger effect = higher value
Sequence of Integrin beta-1 (Homo sapiens) + Integrin alpha-4 (Homo sapiens) (P05556 whole entry, looked up): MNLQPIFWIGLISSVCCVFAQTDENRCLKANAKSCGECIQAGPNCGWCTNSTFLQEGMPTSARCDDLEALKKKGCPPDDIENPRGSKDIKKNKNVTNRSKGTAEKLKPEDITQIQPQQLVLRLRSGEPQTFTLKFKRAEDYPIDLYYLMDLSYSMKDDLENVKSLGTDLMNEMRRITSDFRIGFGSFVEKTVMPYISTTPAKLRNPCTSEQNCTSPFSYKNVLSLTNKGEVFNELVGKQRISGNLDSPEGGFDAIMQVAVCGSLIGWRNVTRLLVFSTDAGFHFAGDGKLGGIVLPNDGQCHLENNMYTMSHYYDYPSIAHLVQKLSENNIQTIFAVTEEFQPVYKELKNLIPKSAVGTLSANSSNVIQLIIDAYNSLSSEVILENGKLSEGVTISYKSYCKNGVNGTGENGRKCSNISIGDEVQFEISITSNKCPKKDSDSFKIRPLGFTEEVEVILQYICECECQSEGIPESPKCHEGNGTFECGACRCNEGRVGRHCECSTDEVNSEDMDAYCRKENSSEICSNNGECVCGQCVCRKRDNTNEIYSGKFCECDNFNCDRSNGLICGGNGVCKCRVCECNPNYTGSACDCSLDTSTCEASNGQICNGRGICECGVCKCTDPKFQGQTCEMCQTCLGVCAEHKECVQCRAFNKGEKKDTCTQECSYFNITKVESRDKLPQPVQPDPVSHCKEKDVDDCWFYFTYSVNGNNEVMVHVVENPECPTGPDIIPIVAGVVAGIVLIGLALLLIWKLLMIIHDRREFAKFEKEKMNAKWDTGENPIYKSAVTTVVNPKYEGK
Sequence of Integrin beta-1 (Homo sapiens) + Integrin alpha-4 (Homo sapiens) (P13612 whole entry, looked up): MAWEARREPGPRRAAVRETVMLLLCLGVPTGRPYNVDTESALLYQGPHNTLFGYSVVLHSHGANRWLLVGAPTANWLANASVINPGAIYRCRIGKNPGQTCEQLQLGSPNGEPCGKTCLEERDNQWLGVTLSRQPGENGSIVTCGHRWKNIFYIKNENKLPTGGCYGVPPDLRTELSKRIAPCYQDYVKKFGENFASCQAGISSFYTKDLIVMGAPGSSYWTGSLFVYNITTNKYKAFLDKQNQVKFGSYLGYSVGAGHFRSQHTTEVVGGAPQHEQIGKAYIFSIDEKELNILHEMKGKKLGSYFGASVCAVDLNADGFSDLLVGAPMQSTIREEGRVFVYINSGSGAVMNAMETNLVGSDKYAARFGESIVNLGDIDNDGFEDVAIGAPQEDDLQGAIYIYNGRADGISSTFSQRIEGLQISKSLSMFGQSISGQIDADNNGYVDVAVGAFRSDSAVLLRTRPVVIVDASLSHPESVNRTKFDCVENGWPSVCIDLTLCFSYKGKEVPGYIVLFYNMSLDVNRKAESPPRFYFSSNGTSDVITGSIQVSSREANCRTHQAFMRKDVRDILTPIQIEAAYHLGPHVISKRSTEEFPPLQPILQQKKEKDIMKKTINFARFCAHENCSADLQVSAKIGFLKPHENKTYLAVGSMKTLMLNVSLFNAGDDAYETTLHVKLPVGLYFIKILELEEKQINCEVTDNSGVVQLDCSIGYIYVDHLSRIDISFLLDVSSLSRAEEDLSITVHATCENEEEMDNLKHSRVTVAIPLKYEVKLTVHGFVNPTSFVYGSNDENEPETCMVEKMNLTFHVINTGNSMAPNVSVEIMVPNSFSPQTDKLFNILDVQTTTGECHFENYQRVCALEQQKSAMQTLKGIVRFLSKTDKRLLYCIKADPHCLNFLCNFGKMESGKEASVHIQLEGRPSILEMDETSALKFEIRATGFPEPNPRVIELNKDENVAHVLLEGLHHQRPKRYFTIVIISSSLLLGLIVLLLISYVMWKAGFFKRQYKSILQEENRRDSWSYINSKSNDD

[8] = calorie-restriction mimetic ROS inhibitors, yeast – validation compound set, pilot screen (AID 2706;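 active = superoxide response below 65% of plate, a cut near 3 SD across the whole screen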;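 also: yeast exposed to compound for one week at 30 degrees C before staining; 100% = mean of all compound wells on the same plate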); conditions: S. cerevisiae aging, superoxide DHE fluorescence; at 10 µM; stronger effect = lower value
[9] = molecular target: Beta-adrenergic receptor kinase 1 (Homo sapiens) (UniProt P25098); experiment: GRK2 binders displacing RNA aptamer, biochemical, validation, human GRK2, bead flow cytometry (AID 488806;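 active = aptamer binding inhibition above 30%, about 3 SD of noise from non-fluorescent compounds; inactive = inhibition at or below 30%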); conditions: bead-bound GRK2, FAM-aptamer displacement, at 10 µM, stronger effect = higher value
[10] = molecular target: Beta-2 adrenergic receptor (Homo sapiens) (UniProt P07550); experiment: agonist-induced loss of surface beta2AR – cell-based, FAP fluorogen, flow cytometry, validation set, pilot screen (AID 504459;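 active = percent response above 42, roughly 3 SD of non-fluorescent test compounds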;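 also: agonist-driven loss of surface beta2AR via internalization measured by FAP dye flow cytometry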); conditions: Am2.2-beta2AR cells, at 10 µM, stronger effect = higher value
[11] = molecular target: AP-2 complex subunit beta (Homo sapiens) (UniProt P63010); experiment: beta-arrestin/AP2 interaction blockers – biochemical, validation set, GST-AP2 beads, flow cytometry, pilot screen (AID 504541;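 active = inhibition above 54%, about 3 SD of non-fluorescent compounds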;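 also: AP2 carries R879A mutation and is captured from E. coli lysate; bead-bound FITC arrestin peptide fluorescence measuring arrestin peptide binding to AP2; 0% = DMSO wells and 100% = excess unlabeled arrestin peptide control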); conditions: FITC arrestin peptide, at 10 µM, stronger effect = higher value
Sequence of AP-2 complex subunit beta (Homo sapiens) (P63010 whole entry, looked up, one chain of several): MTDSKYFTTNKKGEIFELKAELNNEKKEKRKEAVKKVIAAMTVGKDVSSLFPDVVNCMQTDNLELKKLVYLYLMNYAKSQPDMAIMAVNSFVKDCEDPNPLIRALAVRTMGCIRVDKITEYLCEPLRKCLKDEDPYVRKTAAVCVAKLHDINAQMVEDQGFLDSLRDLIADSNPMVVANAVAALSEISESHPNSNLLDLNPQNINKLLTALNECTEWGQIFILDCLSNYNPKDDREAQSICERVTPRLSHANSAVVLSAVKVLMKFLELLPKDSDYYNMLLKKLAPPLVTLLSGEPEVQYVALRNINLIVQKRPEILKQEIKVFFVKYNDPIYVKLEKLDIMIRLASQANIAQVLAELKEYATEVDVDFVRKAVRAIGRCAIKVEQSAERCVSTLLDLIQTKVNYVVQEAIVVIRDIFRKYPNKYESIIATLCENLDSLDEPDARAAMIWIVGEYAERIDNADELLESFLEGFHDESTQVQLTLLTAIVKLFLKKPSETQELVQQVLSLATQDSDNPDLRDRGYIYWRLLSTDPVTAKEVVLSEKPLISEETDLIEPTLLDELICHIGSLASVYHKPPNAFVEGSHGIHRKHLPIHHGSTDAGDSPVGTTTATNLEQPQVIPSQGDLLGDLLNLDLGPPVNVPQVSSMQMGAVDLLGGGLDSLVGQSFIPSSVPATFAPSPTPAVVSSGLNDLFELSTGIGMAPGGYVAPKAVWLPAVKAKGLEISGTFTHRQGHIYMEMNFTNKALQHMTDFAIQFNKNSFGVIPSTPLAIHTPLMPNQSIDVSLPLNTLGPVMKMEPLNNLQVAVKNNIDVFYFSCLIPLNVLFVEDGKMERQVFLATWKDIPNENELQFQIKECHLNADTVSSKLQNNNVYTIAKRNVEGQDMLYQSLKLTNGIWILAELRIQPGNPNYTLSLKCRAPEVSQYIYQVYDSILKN

[12] = cytosolic pH regulators acting via V-ATPase – S. cerevisiae, pHLuorin, HTS validation (AID 504600; in the data active = response above about 15%;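 also: plate controls were DMSO for no effect and reference compound for full effect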); conditions: V-ATPase proton transport, at 10 µM, stronger effect = higher value
[13] = test system: anti-desmoglein-3 scFv antibody binding to human DSG3; experiment: blockers of pathogenic pemphigus antibody–desmoglein-3 binding – biochemical, validation compound set, bead-based, flow cytometry, pilot screen (AID 588368;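 active = binding below the plate cutoff, the plate median minus 3 SD, with a reading above zero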;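 also: signal is the median channel fluorescence of bead-bound GFP antibody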); conditions: Protein G beads, DSG3-Fc, scFv-GFP binding, at 10 µM, stronger effect = lower value
[14] = test system: Botulinum neurotoxin type F light chain protease (Clostridium botulinum); experiment: Clostridium botulinum type F light chain protease inhibitors, microsphere substrate cleavage, validation (AID 588459); conditions: multiplex microsphere protease substrate cleavage assay, flow cytometry; at 10 µM; stronger effect = higher value
[15] = molecular target: Botulinum neurotoxin type A (Clostridium botulinum) (UniProt P0DPI0); experiment: BoNT/A light chain protease inhibitors, biochemical, multiplex microsphere flow cytometry, validation set (AID 588460); conditions: at 10 µM, stronger effect = higher value
Sequence of Botulinum neurotoxin type A (Clostridium botulinum) (P0DPI0 whole entry, looked up): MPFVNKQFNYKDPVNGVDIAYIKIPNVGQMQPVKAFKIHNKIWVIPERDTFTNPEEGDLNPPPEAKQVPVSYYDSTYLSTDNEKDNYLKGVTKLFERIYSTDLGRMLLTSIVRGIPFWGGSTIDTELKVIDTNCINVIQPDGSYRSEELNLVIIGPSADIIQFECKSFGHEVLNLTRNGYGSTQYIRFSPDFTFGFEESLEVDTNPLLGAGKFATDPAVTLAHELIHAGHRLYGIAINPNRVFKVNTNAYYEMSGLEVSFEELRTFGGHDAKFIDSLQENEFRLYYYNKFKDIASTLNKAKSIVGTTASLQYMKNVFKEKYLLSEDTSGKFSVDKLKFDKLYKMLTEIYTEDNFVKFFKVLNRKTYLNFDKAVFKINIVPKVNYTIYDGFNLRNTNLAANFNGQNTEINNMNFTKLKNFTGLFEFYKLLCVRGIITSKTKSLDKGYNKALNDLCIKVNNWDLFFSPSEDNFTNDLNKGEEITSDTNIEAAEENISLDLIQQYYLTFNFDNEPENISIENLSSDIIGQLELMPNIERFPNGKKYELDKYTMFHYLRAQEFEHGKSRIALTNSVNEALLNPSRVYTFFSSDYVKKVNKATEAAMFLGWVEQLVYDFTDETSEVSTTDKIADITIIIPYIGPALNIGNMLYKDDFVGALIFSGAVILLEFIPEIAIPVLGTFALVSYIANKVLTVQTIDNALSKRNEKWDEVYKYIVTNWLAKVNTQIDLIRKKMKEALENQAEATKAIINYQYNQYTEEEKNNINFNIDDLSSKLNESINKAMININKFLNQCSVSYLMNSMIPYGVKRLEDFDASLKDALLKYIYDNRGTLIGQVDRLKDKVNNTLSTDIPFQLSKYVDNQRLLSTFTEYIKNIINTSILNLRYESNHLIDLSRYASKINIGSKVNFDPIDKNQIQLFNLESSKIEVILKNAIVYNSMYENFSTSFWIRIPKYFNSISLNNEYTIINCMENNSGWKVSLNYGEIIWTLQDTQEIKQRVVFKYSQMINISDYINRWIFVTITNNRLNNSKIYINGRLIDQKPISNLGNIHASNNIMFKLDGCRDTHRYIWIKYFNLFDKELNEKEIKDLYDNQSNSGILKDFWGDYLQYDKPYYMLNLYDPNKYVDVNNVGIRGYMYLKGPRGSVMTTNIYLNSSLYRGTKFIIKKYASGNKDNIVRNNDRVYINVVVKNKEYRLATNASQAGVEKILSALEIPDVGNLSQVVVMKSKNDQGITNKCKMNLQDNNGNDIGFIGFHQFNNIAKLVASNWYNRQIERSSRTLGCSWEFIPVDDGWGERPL

[16] = molecular target: Lethal factor (Bacillus anthracis) (UniProt P15917); experiment: Bacillus anthracis lethal factor inhibition, microsphere flow cytometry protease assay, validation at 10 µM (AID 588461); conditions: multiplex microsphere protease cleavage assay, stronger effect = higher value
Sequence of Lethal factor (Bacillus anthracis) (P15917 whole entry, looked up): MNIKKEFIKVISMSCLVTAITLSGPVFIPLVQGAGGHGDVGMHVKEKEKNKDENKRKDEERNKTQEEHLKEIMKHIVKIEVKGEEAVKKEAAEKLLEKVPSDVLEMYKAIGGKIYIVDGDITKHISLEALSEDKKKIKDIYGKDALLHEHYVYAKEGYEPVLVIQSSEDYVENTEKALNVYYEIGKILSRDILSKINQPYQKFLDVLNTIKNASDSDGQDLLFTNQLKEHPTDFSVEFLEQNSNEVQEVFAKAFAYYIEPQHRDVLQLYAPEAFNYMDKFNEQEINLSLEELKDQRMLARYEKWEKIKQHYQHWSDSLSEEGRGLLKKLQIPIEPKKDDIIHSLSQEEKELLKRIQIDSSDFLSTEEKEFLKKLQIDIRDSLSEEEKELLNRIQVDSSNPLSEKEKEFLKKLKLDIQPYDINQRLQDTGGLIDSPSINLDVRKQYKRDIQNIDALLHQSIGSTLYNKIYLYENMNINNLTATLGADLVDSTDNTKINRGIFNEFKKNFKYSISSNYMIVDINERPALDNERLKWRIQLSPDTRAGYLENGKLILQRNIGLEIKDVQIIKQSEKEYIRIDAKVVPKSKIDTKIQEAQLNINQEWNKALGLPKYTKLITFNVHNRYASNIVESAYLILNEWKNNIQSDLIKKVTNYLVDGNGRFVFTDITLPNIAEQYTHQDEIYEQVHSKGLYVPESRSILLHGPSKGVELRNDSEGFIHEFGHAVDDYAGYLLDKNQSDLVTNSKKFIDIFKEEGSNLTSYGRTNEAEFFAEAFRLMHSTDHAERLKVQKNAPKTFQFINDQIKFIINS

[17] = Nile Red efflux blockade in pump-expressing yeast – validation compound set, multiplex, phenotypic, pilot screen (AID 588506;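 active = efflux inhibition above 0.42, the validation set average plus 4 SD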;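 also: Nile Red retained in cells so higher fluorescence means more efflux inhibition; 0 = negative control wells and 1 = enniatin B 25 µM full block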); conditions: S. cerevisiae pump-expressing triplex, Nile Red efflux flow cytometry; at 10 µM; stronger effect = higher value
[18] = molecular target: ATP-binding cassette sub-family B member 6 (Homo sapiens) (UniProt Q9NP58); experiment: blockers of ABCB6-driven porphyrin uptake – K562-ABCB6 cells, flow cytometry, validation set, pilot screen (AID 588550;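 active = inhibition above the screen-wide mean plus 3 SD, about 51%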;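 also: 0% = DMSO wells and 100% = benzethonium chloride 70 µM positive control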); conditions: K562-ABCB6 porphyrin accumulation, 1 h, at 10 µM, stronger effect = higher value
[19] = AML differentiation inducers, ER-HoxA9 marrow cells – cell-based, GFP/MAC1 double positive, flow cytometry, validation set, primary screen (AID 588685;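 active = differentiation response of at least 50%, scaled between solvent and reference control, from cells with both markers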;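 also: compound exposure lasts four days before antibody staining and flow analysis; 0% = DMSO wells and 100% = 5 µM fulvestrant positive control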); conditions: stronger effect = higher value

CC(C)CCC1(CN2CCCC2=O)C(=O)NC(=O)NC1=O
58.9%: double positive events [6]
inactive: percent of DMSO control GFP [1] 95.4% | GFP response vs DMSO [2] 105% | percent response of DMSO control [3] 86.3% | GFP response vs DMSO [4] 120% | GFP response, % of DMSO [5] 101% | vesicle binding response [6] 219% | inhibition [7] 0.94% | superoxide response (% of plate) [8] 97.2% | aptamer binding inhibition [9] 1% | response [10] 5.39% | inhibition [11] -2.03% | response [12] -6.71% | binding (% of control) [13] 98.4% | inhibition [14] 2.3% | inhibition [15] 0.7% | inhibition [16] -0.7% | efflux inhibition (fraction of control) [17] 0.12 | inhibition [18] 5% | differentiation response [19] 45.6%

COP(=S)(OC)SCN1C(=O)c2ccccc2C1=O
inactive: percent of DMSO control GFP [1] 90.6% | GFP response vs DMSO [2] 92.7% | percent response of DMSO control [3] 97% | GFP response vs DMSO [4] 144% | GFP response, % of DMSO [5] 107% | vesicle binding response [6] 194% | inhibition [7] 0.59% | superoxide response (% of plate) [8] 97.7% | aptamer binding inhibition [9] -4% | response [10] -10.4% | inhibition [11] -11.6% | response [12] 6.49% | binding (% of control) [13] 96.4% | inhibition [14] -1.7% | inhibition [15] -0.5% | inhibition [16] -2.9% | efflux inhibition (fraction of control) [17] -0.09 | inhibition [18] -1% | differentiation response [19] 3.88%
63.5%: double positive events [6]

CC[N+]1(C)CCCC(OC(=O)C(O)(c2ccccc2)c2ccccc2)C1 (stereo not given)
61%: double positive events [6]
inactive: percent of DMSO control GFP [1] 99% | GFP response vs DMSO [2] 102% | percent response of DMSO control [3] 103% | GFP response vs DMSO [4] 103% | GFP response, % of DMSO [5] 119% | vesicle binding response [6] 160% | inhibition [7] 5.69% | superoxide response (% of plate) [8] 96.5% | aptamer binding inhibition [9] 4% | response [10] -15.3% | inhibition [11] -0.87% | response [12] -0.49% | binding (% of control) [13] 107% | inhibition [14] 0.8% | inhibition [15] -0.6% | inhibition [16] 8% | efflux inhibition (fraction of control) [17] 0.04 | inhibition [18] 1% | differentiation response [19] -5.97%
